Test results from PubChem BioAssay (Tox21).
Results filed as inconclusive are left out. Active and inactive are the calls of the source. The call rests on the fitted dose curve; in most records, active means well fitted curve in the direction sought with a large enough effect in the repeat runs; inconclusive means weak or mixed curves; inactive means no such curve, though single readings can be large; an effect the other way counts as inactive or inconclusive.

Key:
[1] = qHTS RealTime-Glo MT Cell Viability Assay in HepG2 cells - 40 hour (AID 1224870); further: nearly all actives have a fitted effect of over 50% in size
Outline: (§1)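 Real-time viability: cells seeded at 600 per well together with NanoLuc and cell-permeant prosubstrate, compounds added after 5 h incubation. Luminescence tracked at 0, 8, 16, 24, 32 and 40 h of exposure.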

[2] = A CellTox Green Cytotoxicity Assay to monitor cytotoxicity in HEK293 cells - 40 hour (AID 1224871); further: nearly all actives have a fitted effect of over 45% in size
Outline: (§2)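 HEK293 cells premixed with CellTox Green dye were seeded at 600 cells/well and left 5 h at 37 C/5% CO2 before pin transfer of 23 nL compound in DMSO. Fluorescence from dye bound to dead-cell DNA was read during 40 h treatment.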

[3] = qHTS RealTime-Glo MT Cell Viability Assay in HEK293 cells - 16 hour (AID 1224872); further: top concentration of the series differs between compounds; nearly all actives have a fitted effect of over 50% in size
Outline: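 Viability tracked continuously by luminescence as live cells reduce a prosubstrate for NanoLuc; HEK293 cells preincubated 5 h, compound-treated at 37 C, and read at 0, 8, 16, 24, 32 and 40 h.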

[4] = qHTS RealTime-Glo MT Cell Viability Assay in HepG2 cells - 8 hour (AID 1224873); further: nearly all actives have a fitted effect of over 55% in size
Outline: as §1

[5] = qHTS RealTime-Glo MT Cell Viability Assay in HEK293 cells - 40 hour (AID 1224874); settings: RealTime-Glo luminescence; max response: hits give low values; further: nearly all actives have a fitted effect of over 50% in size
Outline: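 HEK293 cells mixed with RealTime-Glo reagents (NanoLuc plus cell-permeant prosubstrate) at 600 cells/well, preincubated 5 h at 37 C/5% CO2, then given 23 nL compound in DMSO. Nonlytic luminescence from viable cells was read at 0, 8, 16, 24, 32 and 40 h.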

[6] = A CellTox Green Cytotoxicity Assay to monitor cytotoxicity in HEK293 cells - 24 hour (AID 1224875); further: series mostly up to about 77 µM; nearly all actives have a fitted effect of over 45% in size
Outline: as §2

[7] = A CellTox Green Cytotoxicity Assay to monitor cytotoxicity in HepG2 cells - 16 hour (AID 1224876); further: nearly all actives have a fitted effect of over 45% in size
Outline: (§3)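 HepG2 cells were seeded together with the CellTox Green dye at 600 cells/well, left 5 h at 37 C/5% CO2, then given compounds in DMSO. Fluorescence from dye bound to dead-cell DNA was read repeatedly over 40 h of treatment at 37 C.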

[8] = qHTS RealTime-Glo MT Cell Viability Assay in HepG2 cells - 32 hour (AID 1224877); further: nearly all actives have a fitted effect of over 55% in size
Outline: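 Viability was tracked continuously by NanoLuc luminescence from prosubstrate reduced by living HepG2 cells, at successive time points over 40 h of compound exposure. Cells with reagent were preincubated 5 h at 37 °C before compound addition.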

[9] = A CellTox Green Cytotoxicity Assay to monitor cytotoxicity in HepG2 cells - 24 hour (AID 1224878); further: nearly all actives have a fitted effect of over 45% in size
Outline: as §3

[10] = A CellTox Green Cytotoxicity Assay to monitor cytotoxicity in HepG2 cells - 40 hour (AID 1224879); further: nearly all actives have a fitted effect of over 40% in size
Outline: as §3
On the % scale 0 is the no-effect control and ±100 the full control effect.

CC(C)COC(=O)COc1cc(Cl)c(Cl)cc1Cl
inactive: Potency [1] | Potency [2] | Potency [3] | Potency [4] | max response [5] -15.9% | Potency [6] | Potency [7] | Potency [8] | Potency [9] | Potency [10]

CCN(CC)CCNC(=O)c1cc(Cl)c(N)cc1OC
inactive: Potency [1] | Potency [2] | Potency [3] | Potency [4] | max response [5] -5.88% | Potency [6] | Potency [7] | Potency [8] | Potency [9] | Potency [10]

O=C(O)CCC(=O)c1ccc(-c2ccccc2)cc1
inactive: Potency [1] | Potency [2] | Potency [3] | Potency [4] | max response [5] 0.573% | Potency [6] | Potency [7] | Potency [8] | Potency [9] | Potency [10]

CC[C@H]1OC(=O)[C@H](C)[C@@H](O[C@H]2C[C@@](C)(OC)[C@@H](O)[C@H](C)O2)[C@H](C)[C@@H](O[C@@H]2O[C@H](C)C[C@H](N(C)C)[C@H]2O)[C@](C)(O)C[C@@H](C)C(=O)[C@H](C)[C@@H](O)[C@]1(C)O
inactive: Potency [1] | Potency [2] | Potency [3] | Potency [4] | max response [5] -19.4% | Potency [6] | Potency [7] | Potency [8] | Potency [9] | Potency [10]

CC(=O)NCCO
inactive: Potency [1] | Potency [2] | Potency [3] | Potency [4] | max response [5] 8.1% | Potency [6] | Potency [7] | Potency [8] | Potency [9] | Potency [10]

CCN(CC)CC(=O)Nc1c(C)cccc1C(=O)OC
inactive: Potency [1] | Potency [2] | Potency [3] | Potency [4] | max response [5] 0.513% | Potency [6] | Potency [7] | Potency [8] | Potency [9] | Potency [10]

CS(=O)(=O)c1ccc([C@@H](C[C@H]2CCC(=O)C2)C(=O)Nc2cnccn2)cc1Cl
inactive: Potency [1] | Potency [2] | Potency [3] | Potency [4] | max response [5] 0.0186% | Potency [6] | Potency [7] | Potency [8] | Potency [9] | Potency [10]

CC(=O)NNC(C)=O
inactive: Potency [1] | Potency [2] | Potency [3] | Potency [4] | max response [5] 0.186% | Potency [6] | Potency [7] | Potency [8] | Potency [9] | Potency [10]

O=S(=O)(O)CO
inactive: Potency [1] | Potency [2] | Potency [3] | Potency [4] | max response [5] 4.46% | Potency [6] | Potency [7] | Potency [8] | Potency [9] | Potency [10]

C[C@H](CS)C(=O)N1CCC[C@H]1C(=O)O
inactive: Potency [1] | Potency [2] | Potency [3] | Potency [4] | max response [5] 9.42% | Potency [6] | Potency [7] | Potency [8] | Potency [9] | Potency [10]

Cc1ccc(Cl)cc1N
inactive: Potency [1] | Potency [2] | Potency [3] | Potency [4] | max response [5] 4.39% | Potency [6] | Potency [7] | Potency [8] | Potency [10]

CC(=O)c1ccc[nH]1
inactive: Potency [1] | Potency [2] | Potency [3] | Potency [4] | max response [5] -0.568% | Potency [6] | Potency [7] | Potency [8] | Potency [10]

COc1ccc(-n2nc(C(F)F)cc2-c2ccc(S(C)=O)cc2)cc1 (stereo not drawn)
inactive: Potency [1] | Potency [2] | Potency [3] | Potency [4] | max response [5] -24.7% | Potency [6] | Potency [8]

CC(=O)OCC(=O)[C@@]1(OC(C)=O)[C@@H](C)C[C@H]2[C@@H]3C[C@H](F)C4=CC(=O)C=C[C@]4(C)[C@@]3(F)[C@@H](O)C[C@@]21C
inactive: Potency [1] | Potency [2] | Potency [3] | Potency [4] | max response [5] -24.6% | Potency [6] | Potency [7] | Potency [8] | Potency [10]

CCOC(=O)C(C)O (stereo not drawn)
inactive: Potency [1] | Potency [2] | Potency [3] | Potency [4] | max response [5] 15.3% | Potency [6] | Potency [8] | Potency [9] | Potency [10]

CC(C)(O)CCc1ccccc1
inactive: Potency [1] | Potency [2] | Potency [3] | Potency [4] | max response [5] -8.47% | Potency [6] | Potency [7] | Potency [8] | Potency [10]

CCCCCCCCCCCSCC(=O)O
inactive: Potency [1] | Potency [2] | Potency [3] | Potency [4] | max response [5] 2.44% | Potency [6] | Potency [7] | Potency [8] | Potency [10]

CC1C(C)(C)C2=C(C(=O)CCC2)C1(C)C (stereo not drawn)
inactive: Potency [1] | Potency [2] | Potency [3] | Potency [4] | max response [5] -12.9% | Potency [6] | Potency [8]

COC(OC)OC
inactive: Potency [1] | Potency [2] | Potency [3] | Potency [4] | max response [5] 11.5% | Potency [6] | Potency [7] | Potency [8] | Potency [10]

O=C1[C@@H]2[C@H]3CC[C@H](C3)[C@@H]2C(=O)N1CCCCN1CCN(c2ncccn2)CC1
inactive: Potency [1] | Potency [2] | Potency [3] | Potency [4] | max response [5] -0.051% | Potency [6] | Potency [8]

CC(C)c1ccc(C(=O)N=C(N)N)cc1S(C)(=O)=O
inactive: Potency [1] | Potency [2] | Potency [3] | Potency [4] | max response [5] 18.4% | Potency [6] | Potency [7] | Potency [8] | Potency [10]

CCC(CO)(CO)[N+](=O)[O-]
inactive: Potency [1] | Potency [2] | Potency [3] | Potency [4] | max response [5] 1.66% | Potency [6] | Potency [8]

CSSc1ccoc1C
inactive: Potency [1] | Potency [2] | Potency [3] | Potency [4] | max response [5] 0.757% | Potency [6] | Potency [7] | Potency [8] | Potency [10]

C=C(C)C(=O)OCCC(F)(F)C(F)(F)C(F)(F)C(F)(F)C(F)(F)C(F)(F)F
inactive: Potency [1] | Potency [2] | Potency [3] | Potency [4] | max response [5] 0.419% | Potency [6] | Potency [7] | Potency [8] | Potency [10]
